Sampled rows, rich in hits. Any-hit rate of the full collection: about 7.2%.
A1 inh: inhibitors of the anti-apoptotic protein A1, read as caspase activation; caspase activation, % (test concentration not listed); AID 2462; hit rate 0.066% among 330,000; MEF A1-2A-BIM cells, Caspase-Glo 3/7 luminescence, 3 h; percent of clofoctol response, vehicle zero;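 active = over half of replicate activation scores above 10%, or exactly half above 10 with the replicate mean above 10; inconclusive = replicate mean below 10 yet half the replicates above 10; inactive = over half of replicates below 10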
ALR H2O2 inh: inhibitors of human sulfhydryl oxidase ALR | P55789 | inhibition, % (no concentration beside the values) | purified ALR, DTT oxidation, H2O2 HRP-luminol luminescence | hit rate 3.8% among 290,000;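 active = mean replicate inhibition above about 79%, with every replicate also reaching it, limit read from the data; inconclusive = only one of the two criteria met; inactive = mean below limit and not every replicate reaching it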
Mot1-301 SUMO: SUMOylation pathway inhibition by Mot1-301 growth rescue. AID 2716. S. cerevisiae Mot1-301 growth rescue, ATP luminescence, 38.5C; percent above DMSO median, 100 means doubled. hit rate 1% among 320,000. growth rescue, % at 18.8 µM;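 active = every valid replicate shows activation above 250% relative to neutral control wells; inactive = the rest, any valid replicate at or below 250%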
Efflux pump mplx: inhibitors of Candida antifungal efflux pumps expressed in yeast. AID 485275. inhibition, % at 10 µM. S. cerevisiae Candida pump triplex, Nile Red efflux. hit rate 0.44% among 330,000;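 active = plate passing quality check with inhibition over a set limit, or well fluorescence over plate mean plus 4 SD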;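 also: Nile Red retained in pooled yeast measured as flow cytometry median fluorescence; higher means more Nile Red kept so more efflux inhibition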
AHR activator: activators of human aryl hydrocarbon receptor. AHR-responsive luciferase reporter cells, luminescence. activation, % at 5 µM. hit rate 2.5% among 320,000. AID 2796; in the data active = activation above about 47%
VLA-4 inh: inhibition in a human VLA-4 binding assay. VLA-4 expressing cells, ligand binding flow cytometry. inhibition, % (about 7 µM as worked out from the volumes in the protocol). hit rate 0.2% among 330,000. AID 2557; in the data active = inhibition above about 50%
Of the large screens only hits and unclear results are named; the others gave an inactive call.

Cc1ccc(NC(=O)CSCC(=O)NCc2ccco2)cc1	none
CCN(CCCNS(=O)(=O)c1cc(-c2cc(C)no2)ccc1C)Cc1ccccc1	none
CCc1ccc(NS(=O)(=O)c2c(C)noc2C)cc1	none
Cc1ccc(-n2nc(C)c3c2OC(N)=C(C#N)C3c2ccccc2F)cc1 (stereo not drawn)	AHR activator 66
CCc1ccccc1N(C(=O)c1snc(C(N)=O)c1N)C(C(=O)NCC1CCCO1)c1ccc(C)o1 (stereo not drawn)	AHR activator 79
COc1ccc(N2CCN(C(=O)COC(=O)c3cnccn3)CC2)cc1	none (no result: ALR H2O2 inh)
COc1ccc(N2CCN(CCNC(=O)CCNS(=O)(=O)c3cccs3)CC2)cc1	ALR H2O2 inh 93
O=C(CCc1ccc(O)c(O)c1)N/N=C/c1ccc2c(c1)OCO2	ALR H2O2 inh 95.1
CCCCCCCCCCCCCCCC[N+](C)(C)CC	Efflux pump mplx 1.8
Cc1ccc(NC(=O)CSCc2ccc(F)cc2)cc1	ALR H2O2 inh 92.6
Cc1ccccc1C(=O)NC1CCN(C(=O)NC2CCCCC2)CC1	none
COc1ccc(CC(=O)NCCc2ccc(OC)c(OC)c2)cc1	none
COc1ccc(NC(=O)COc2coc(CN3c4ccccc4CC3C)cc2=O)cc1 (stereo not drawn)	none
Nc1ccc2oc(-c3cccs3)nc2c1	ALR H2O2 inh 98.2
Cc1cs/c(=N\N=C\c2ccccc2)n1Cc1ccco1	ALR H2O2 inh 84
Cc1ccc(-n2cnc3scc(-c4cccs4)c3c2=O)cc1	none
CC(=O)Nc1ccc(S(=O)(=O)Nc2nc3ccccc3nc2Sc2nncn2C)cc1	ALR H2O2 inh 99
CCCC(=O)NCc1nc2ccccc2n1C	none
O=C(Cn1nc(-c2ccccc2)ccc1=O)NCc1ccc2c(c1)OCO2	AHR activator 67.8
CC(C)c1ccc2[nH]c(O)c(N=NC(=S)NCCc3ccccc3)c2c1	none
Cc1ccc(N(CC(=O)NCCSc2ccccn2)S(C)(=O)=O)cc1	none
O=c1c2ccccc2oc2cc(OCc3ccc(F)cc3)cc(O)c12	none (no result: AHR activator)
CCOC(=O)C1=C(C)N(C[C@@H]2CC[C@@H](Cc3ccc(-c4ccccc4)cc3)O2)C(=O)NC1c1ccc(SCc2ccco2)c([N+](=O)[O-])c1 (stereo partly drawn)	none (no result: A1 inh, ALR H2O2 inh, Mot1-301 SUMO, AHR activator, VLA-4 inh)
Cc1ccc(NC(=O)c2ccc3snnc3c2)cc1	AHR activator 63 (no result: Mot1-301 SUMO)
O=C(CCC1CCCCC1)Nc1ccccc1C(=O)N1CCOCC1	none
Cc1ccc(S(=O)(=O)N2CCOCC2)cc1C(=O)OCC(=O)c1ccc[nH]1	none (no result: ALR H2O2 inh)
Cc1ccc(-c2nnn(CC(=O)Nc3cccc4cccnc34)n2)o1	Mot1-301 SUMO 353
CCc1cccc(C)c1NC(=O)CN1C(=O)NC(C)(CCC(C)C)C1=O (stereo not drawn)	none
CN1C(=O)c2ccc(C(=O)Nc3ccccc3O)cc2C1=O	AHR activator 55.8
CCc1ccc(-c2nc(CS(=O)CC(=O)NCc3ccc4c(c3)OCO4)c(C)o2)cc1 (stereo not drawn)	ALR H2O2 inh 99.4
Cc1ccc(S(=O)(=O)N2CCC(C(=O)NCCCN3CCOCC3)CC2)cc1	none
COCC(=O)N1CCCC(CNS(=O)(=O)c2ccc(OC)cc2)C1 (stereo not drawn)	Mot1-301 SUMO 670
O=C(Nc1ccccc1O)c1ccc2c(c1)C(=O)N(c1ccccc1)C2=O	none (no result: AHR activator)
O=C(CSc1ccccc1)NCC1(N2CCOCC2)CCCCC1	none
CC(=O)Nc1ccc(NC(=O)CSc2ccc(C)cc2)cc1	none
CCc1ccccc1N1C(=O)CC(N2CCc3ccccc32)C1=O (stereo not drawn)	ALR H2O2 inh 98.8
Cc1oc(-c2ccccc2)cc1C(=O)Nc1cccc(/C=C\C(=O)O)c1	ALR H2O2 inh 95.9
Cc1cc(C)cc(OCc2nc3ncc(Br)cc3[nH]2)c1	AHR activator 69 (no result: ALR H2O2 inh)
Cc1cc(C)n(CCc2nc(-c3ccco3)cs2)n1	ALR H2O2 inh 99
CCSc1ccccc1C(=O)Nc1ccc(S(=O)(=O)NC(C)=O)cc1	ALR H2O2 inh 96
Cc1ccc(-c2nc3cc(N)ccc3o2)cc1	AHR activator 72.8
COC(=O)c1sc(NC(=O)c2ccc([N+](=O)[O-])o2)c(C#N)c1C	none
